These results are taken from PubChem BioAssay.

A word on the inhibition: it is the drop in the measured response relative to a control, in per cent.

A short description of assay [1]: rapamycin-like changes in RPL19A-GFP expression – cell-based, S. cerevisiae, multiplex flow cytometry, primary screen (AID 1862; in the data active means percent of DMSO control GFP below about 86%;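 further: lower values mimic rapamycin by blocking the RPL19A rise seen in DMSO cells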). As to conditions: S. cerevisiae RPL19A-GFP strain, flow cytometry fluorescence, 3 h; at 10 µM; stronger effect = lower value. In general terms: Flow cytometry measures light scatter and fluorescence of single cells or particles in a stream.
The nature of assay [2]: TOR pathway GLN3 branch reporter MEP2-GFP changes – S. cerevisiae, multiplex flow cytometry, primary screen (AID 1867;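 active means GFP response, as percent of the DMSO control, above the screen-wide mean plus 3 SD, about 139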;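 further: median GFP channel fluorescence of barcode-gated MEP2-GFP cells measured by flow cytometry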). As to conditions: S. cerevisiae MEP2-GFP strain, 3 h, at 10 µM, stronger effect = higher value, 100% means same as DMSO wells.
A short description of assay [3]: TOR pathway RTG branch CIT2 reporter changes – S. cerevisiae, GFP fusion, multiplex flow cytometry, primary screen (AID 1870;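 active means percent response above a set limit, the screen-wide mean plus 3 SD, cut at about 130% in these data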;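 further: barcoded CIT2-GFP strain pooled with four other GFP strains with rapamycin as positive control; median GFP fluorescence per well over plate mean of DMSO wells so 100% = DMSO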). Conditions: S. cerevisiae CIT2-GFP expression, 3 h, at 10 µM, stronger effect = higher value.
Assay [4] can be described thus: TOR pathway LAP4-GFP level changes – S. cerevisiae, multiplex flow cytometry, primary screen (AID 1873;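 active means GFP signal, as percent of the solvent control, above the screen mean plus 3 SD, about 149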). As to conditions: S. cerevisiae LAP4-GFP expression, 3 h, at 10 µM, stronger effect = higher value.
A short description of assay [5]: yeast AGP1-GFP level changes, GLN3 branch – cell-based, multiplex flow cytometry, S. cerevisiae, primary screen (AID 1887;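 active means GFP signal above the screen-wide mean plus 3 SD, that is over about 124.5% of the solvent control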;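 further: AGP1-GFP fusion strain of S. cerevisiae within a five-strain barcoded multiplex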). As to conditions: 3 h, at 10 µM, stronger effect = higher value.
The nature of assay [6]: reduced mouse 2C T cell binding to pMHC/ICAM-1 vesicles – MLPCN validation set, flow cytometry, LFA-1/ICAM-1 modulator project, pilot screen (AID 2523;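 active means response below a set limit, under 55% cells CD8-positive and vesicle-bound, and CD8 cells' 90th-percentile brightness under 279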;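 on vesicle binding response: mean PE anti-B7-1 fluorescence of CD8+ cells relative to row control; 100% = QL9-loaded vesicles with DMSO vehicle in the same plate row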). As to conditions: 2C mouse CD8+ T cells, at 7 µM, stronger effect = lower value; double positive events: measured here: CD8+/vesicle+ event percentage.
Assay [7] addresses Integrin beta-1 (Homo sapiens) + Integrin alpha-4 (Homo sapiens) (UniProt P13612+P05556). Description: alpha4beta1 integrin LIBS antibody binding reduction – U937 cells, HUTS-21 mAb, flow cytometry, validation set, VLA-4 allosteric modulator project, pilot screen (AID 2674;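 active means inhibition above 50%, about 3 SD of the validation set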;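 further: antibody binding induced by the VLA-4 ligand LDV present at three times its Kd; 0% = LDV ligand with antibody and no compound and 100% = antibody without LDV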). As to conditions: HUTS-21 LIBS mAb binding, at 6.7 µM, stronger effect = higher value, binding induced by LDV ligand.

Assay [8] can be described thus: calorie-restriction mimetic ROS inhibitors, yeast – validation compound set, pilot screen (AID 2706;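 active means superoxide response below 65% of plate, a cut near 3 SD across the whole screen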;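 further: yeast exposed to compound for one week at 30 degrees C before staining; 100% = mean of all compound wells on the same plate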). Conditions: S. cerevisiae aging, superoxide DHE fluorescence; at 10 µM; stronger effect = lower value.
The target in assay [9] is Beta-adrenergic receptor kinase 1 (Homo sapiens) (UniProt P25098). The assay is described as follows: GRK2 binders displacing RNA aptamer, biochemical, validation, human GRK2, bead flow cytometry (AID 488806;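 active means aptamer binding inhibition above 30%, about 3 SD of noise from non-fluorescent compounds; inactive means inhibition at or below 30%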). As to conditions: bead-bound GRK2, FAM-aptamer displacement, at 10 µM, stronger effect = higher value.
Beta-adrenergic receptor kinase 1 (Homo sapiens), sequence (P25098 whole entry, looked up): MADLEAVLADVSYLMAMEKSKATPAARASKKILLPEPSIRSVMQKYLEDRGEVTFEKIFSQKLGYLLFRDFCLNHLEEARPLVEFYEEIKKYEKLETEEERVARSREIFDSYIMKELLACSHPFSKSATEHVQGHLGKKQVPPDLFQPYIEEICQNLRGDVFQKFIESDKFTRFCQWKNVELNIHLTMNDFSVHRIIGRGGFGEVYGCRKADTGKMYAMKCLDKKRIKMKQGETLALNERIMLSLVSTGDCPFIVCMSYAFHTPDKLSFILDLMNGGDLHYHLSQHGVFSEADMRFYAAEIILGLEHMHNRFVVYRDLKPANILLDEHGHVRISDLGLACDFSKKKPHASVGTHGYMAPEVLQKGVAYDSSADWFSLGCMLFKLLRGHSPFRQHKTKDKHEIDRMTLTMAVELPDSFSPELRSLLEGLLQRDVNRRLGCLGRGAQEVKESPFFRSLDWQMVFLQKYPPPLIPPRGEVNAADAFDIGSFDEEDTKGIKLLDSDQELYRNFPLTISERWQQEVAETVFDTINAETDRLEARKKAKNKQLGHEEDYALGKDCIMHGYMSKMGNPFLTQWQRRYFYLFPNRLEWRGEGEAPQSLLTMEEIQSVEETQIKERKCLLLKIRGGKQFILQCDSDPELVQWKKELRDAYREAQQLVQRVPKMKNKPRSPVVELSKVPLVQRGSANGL
In assay [10] the target is Beta-2 adrenergic receptor (Homo sapiens) (UniProt P07550). The assay is described as follows: agonist-induced loss of surface beta2AR – cell-based, FAP fluorogen, flow cytometry, validation set, pilot screen (AID 504459;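 active means percent response above 42, roughly 3 SD of non-fluorescent test compounds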;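 further: agonist-driven loss of surface beta2AR via internalization measured by FAP dye flow cytometry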). As to conditions: Am2.2-beta2AR cells, at 10 µM, stronger effect = higher value.
Beta-2 adrenergic receptor (Homo sapiens), sequence (P07550 whole entry, looked up): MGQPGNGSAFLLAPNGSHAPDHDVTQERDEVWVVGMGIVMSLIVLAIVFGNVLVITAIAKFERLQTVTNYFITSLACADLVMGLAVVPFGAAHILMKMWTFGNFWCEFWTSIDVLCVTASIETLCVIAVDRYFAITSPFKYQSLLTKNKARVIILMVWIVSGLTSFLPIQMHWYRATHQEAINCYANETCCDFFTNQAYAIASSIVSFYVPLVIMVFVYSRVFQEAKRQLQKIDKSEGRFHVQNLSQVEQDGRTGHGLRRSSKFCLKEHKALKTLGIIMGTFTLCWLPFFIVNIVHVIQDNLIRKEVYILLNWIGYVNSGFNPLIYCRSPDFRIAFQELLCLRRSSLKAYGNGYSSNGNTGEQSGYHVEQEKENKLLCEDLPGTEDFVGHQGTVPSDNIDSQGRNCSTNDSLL
The target in assay [11] is AP-2 complex subunit beta (Homo sapiens) (UniProt P63010). Description: beta-arrestin/AP2 interaction blockers – biochemical, validation set, GST-AP2 beads, flow cytometry, pilot screen (AID 504541;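 active means inhibition above 54%, about 3 SD of non-fluorescent compounds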;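 further: AP2 carries R879A mutation and is captured from E. coli lysate; bead-bound FITC arrestin peptide fluorescence measuring arrestin peptide binding to AP2; 0% = DMSO wells and 100% = excess unlabeled arrestin peptide control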). Conditions: FITC arrestin peptide, at 10 µM, stronger effect = higher value, AP2 beta2 appendage fragment, R879A mutant.
AP-2 complex subunit beta (Homo sapiens), sequence (P63010 whole entry, looked up, the tested form may be a part, one chain of several): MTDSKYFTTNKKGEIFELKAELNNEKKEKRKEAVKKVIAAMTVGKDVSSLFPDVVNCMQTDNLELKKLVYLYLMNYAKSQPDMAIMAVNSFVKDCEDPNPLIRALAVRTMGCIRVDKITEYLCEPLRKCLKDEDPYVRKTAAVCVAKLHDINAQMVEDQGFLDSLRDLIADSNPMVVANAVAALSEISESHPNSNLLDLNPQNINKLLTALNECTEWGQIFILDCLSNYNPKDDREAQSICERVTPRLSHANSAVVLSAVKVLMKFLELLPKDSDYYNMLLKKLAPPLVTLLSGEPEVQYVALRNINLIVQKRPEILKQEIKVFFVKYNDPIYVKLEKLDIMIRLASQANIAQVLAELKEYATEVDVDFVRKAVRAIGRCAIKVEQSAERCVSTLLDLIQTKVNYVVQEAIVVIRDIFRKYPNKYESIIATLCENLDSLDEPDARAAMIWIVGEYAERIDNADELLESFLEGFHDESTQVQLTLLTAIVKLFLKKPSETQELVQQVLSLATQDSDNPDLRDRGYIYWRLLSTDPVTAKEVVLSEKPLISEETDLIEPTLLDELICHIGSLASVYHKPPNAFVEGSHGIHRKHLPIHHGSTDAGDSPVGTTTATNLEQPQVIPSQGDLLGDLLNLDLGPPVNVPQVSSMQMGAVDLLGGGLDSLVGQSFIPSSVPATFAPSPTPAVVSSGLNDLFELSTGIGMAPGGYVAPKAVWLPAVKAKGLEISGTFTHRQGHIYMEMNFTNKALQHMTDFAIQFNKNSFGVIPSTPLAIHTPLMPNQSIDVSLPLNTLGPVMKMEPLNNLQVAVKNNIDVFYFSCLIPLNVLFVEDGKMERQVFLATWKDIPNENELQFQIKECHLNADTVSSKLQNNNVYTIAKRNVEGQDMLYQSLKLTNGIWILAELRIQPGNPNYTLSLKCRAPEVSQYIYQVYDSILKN
Assay [12] is described as follows: cytosolic pH regulators acting via V-ATPase – S. cerevisiae, pHLuorin, HTS validation (AID 504600; in the data active means response above about 15%;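 further: plate controls were DMSO for no effect and reference compound for full effect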). Conditions: V-ATPase proton transport, at 10 µM, stronger effect = higher value.
In assay [13] the test system is anti-desmoglein-3 scFv antibody binding to human DSG3. The assay is described as follows: blockers of pathogenic pemphigus antibody–desmoglein-3 binding – biochemical, validation compound set, bead-based, flow cytometry, pilot screen (AID 588368;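 active means binding below the plate cutoff, the plate median minus 3 SD, with a reading above zero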;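 further: signal is the median channel fluorescence of bead-bound GFP antibody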). As to conditions: Protein G beads, DSG3-Fc, scFv-GFP binding, at 10 µM, stronger effect = lower value.
Assay [14] in a line: Nile Red efflux blockade in pump-expressing yeast – validation compound set, multiplex, phenotypic, pilot screen (AID 588506;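 active means efflux inhibition above 0.42, the validation set average plus 4 SD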;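 further: Nile Red retained in cells so higher fluorescence means more efflux inhibition; 0 = negative control wells and 1 = enniatin B 25 µM full block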). As to conditions: S. cerevisiae pump-expressing triplex, Nile Red efflux flow cytometry; at 10 µM; stronger effect = higher value; the pumps come from Candida albicans.
Assay [15] deals with ATP-binding cassette sub-family B member 6 (Homo sapiens) (UniProt Q9NP58). Description: blockers of ABCB6-driven porphyrin uptake – K562-ABCB6 cells, flow cytometry, validation set, pilot screen (AID 588550).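 Further: 0% = DMSO wells and 100% = benzethonium chloride 70 µM positive control.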 As to conditions: K562-ABCB6 porphyrin accumulation, 1 h, at 10 µM, stronger effect = higher value.
ATP-binding cassette sub-family B member 6 (Homo sapiens), sequence (Q9NP58 whole entry, looked up): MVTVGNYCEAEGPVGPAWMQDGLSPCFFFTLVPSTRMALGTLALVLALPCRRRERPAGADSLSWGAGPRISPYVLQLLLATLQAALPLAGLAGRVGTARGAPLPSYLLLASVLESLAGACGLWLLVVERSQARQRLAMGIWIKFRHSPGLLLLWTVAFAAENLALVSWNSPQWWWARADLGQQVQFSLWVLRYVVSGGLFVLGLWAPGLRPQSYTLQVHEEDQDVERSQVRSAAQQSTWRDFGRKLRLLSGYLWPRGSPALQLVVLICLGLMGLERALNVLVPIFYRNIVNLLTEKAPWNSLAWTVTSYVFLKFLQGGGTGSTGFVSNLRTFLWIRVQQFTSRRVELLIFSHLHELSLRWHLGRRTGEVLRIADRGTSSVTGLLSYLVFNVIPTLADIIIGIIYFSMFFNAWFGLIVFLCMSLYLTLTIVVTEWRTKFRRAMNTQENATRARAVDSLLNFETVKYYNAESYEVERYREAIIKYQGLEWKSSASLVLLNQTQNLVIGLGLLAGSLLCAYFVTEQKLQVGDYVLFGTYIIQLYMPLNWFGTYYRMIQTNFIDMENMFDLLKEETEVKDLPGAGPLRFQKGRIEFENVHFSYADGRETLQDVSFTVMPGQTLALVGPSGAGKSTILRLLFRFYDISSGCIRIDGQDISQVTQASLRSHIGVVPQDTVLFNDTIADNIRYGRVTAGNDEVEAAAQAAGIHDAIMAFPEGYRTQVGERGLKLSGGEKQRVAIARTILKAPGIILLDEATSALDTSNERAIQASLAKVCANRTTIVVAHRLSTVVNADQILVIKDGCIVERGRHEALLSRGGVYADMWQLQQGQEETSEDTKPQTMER
A short description of assay [16]: AML differentiation inducers, ER-HoxA9 marrow cells – cell-based, GFP/MAC1 double positive, flow cytometry, validation set, primary screen (AID 588685;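 active means differentiation response of at least 50%, scaled between solvent and reference control, from cells with both markers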;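 further: compound exposure lasts four days before antibody staining and flow analysis; 0% = DMSO wells and 100% = 5 µM fulvestrant positive control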). As to conditions: stronger effect = higher value, normalized: vehicle 0, fulvestrant 100.

Results filed as inconclusive are left out. Activity calls are given as the source filed them.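 How the source made its calls, unless noted: active means inhibition above the screen-wide mean plus 3 SD, about 51%; inactive means the rest.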

Integrin beta-1 (Homo sapiens) + Integrin alpha-4 (Homo sapiens), sequence (P05556 whole entry, looked up): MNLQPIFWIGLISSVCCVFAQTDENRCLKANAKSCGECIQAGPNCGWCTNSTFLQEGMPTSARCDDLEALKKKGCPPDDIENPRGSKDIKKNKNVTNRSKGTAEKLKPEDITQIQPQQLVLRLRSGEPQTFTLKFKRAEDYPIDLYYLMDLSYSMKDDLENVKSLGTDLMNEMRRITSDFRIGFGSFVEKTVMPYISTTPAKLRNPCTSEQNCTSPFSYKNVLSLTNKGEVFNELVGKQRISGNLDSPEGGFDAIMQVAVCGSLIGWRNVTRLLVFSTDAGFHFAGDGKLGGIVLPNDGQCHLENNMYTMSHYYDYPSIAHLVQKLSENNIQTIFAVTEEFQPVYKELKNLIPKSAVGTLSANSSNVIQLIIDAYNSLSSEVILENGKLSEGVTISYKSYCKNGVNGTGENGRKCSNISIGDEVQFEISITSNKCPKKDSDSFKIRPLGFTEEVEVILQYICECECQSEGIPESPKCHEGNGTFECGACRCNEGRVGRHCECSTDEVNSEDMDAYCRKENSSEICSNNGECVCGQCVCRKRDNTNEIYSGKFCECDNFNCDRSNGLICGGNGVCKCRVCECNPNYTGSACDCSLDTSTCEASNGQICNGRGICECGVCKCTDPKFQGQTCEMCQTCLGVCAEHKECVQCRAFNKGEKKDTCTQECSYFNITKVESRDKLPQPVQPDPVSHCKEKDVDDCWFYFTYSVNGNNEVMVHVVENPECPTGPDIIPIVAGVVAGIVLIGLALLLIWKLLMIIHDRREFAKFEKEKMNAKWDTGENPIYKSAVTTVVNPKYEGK
Integrin beta-1 (Homo sapiens) + Integrin alpha-4 (Homo sapiens), sequence (P13612 whole entry, looked up): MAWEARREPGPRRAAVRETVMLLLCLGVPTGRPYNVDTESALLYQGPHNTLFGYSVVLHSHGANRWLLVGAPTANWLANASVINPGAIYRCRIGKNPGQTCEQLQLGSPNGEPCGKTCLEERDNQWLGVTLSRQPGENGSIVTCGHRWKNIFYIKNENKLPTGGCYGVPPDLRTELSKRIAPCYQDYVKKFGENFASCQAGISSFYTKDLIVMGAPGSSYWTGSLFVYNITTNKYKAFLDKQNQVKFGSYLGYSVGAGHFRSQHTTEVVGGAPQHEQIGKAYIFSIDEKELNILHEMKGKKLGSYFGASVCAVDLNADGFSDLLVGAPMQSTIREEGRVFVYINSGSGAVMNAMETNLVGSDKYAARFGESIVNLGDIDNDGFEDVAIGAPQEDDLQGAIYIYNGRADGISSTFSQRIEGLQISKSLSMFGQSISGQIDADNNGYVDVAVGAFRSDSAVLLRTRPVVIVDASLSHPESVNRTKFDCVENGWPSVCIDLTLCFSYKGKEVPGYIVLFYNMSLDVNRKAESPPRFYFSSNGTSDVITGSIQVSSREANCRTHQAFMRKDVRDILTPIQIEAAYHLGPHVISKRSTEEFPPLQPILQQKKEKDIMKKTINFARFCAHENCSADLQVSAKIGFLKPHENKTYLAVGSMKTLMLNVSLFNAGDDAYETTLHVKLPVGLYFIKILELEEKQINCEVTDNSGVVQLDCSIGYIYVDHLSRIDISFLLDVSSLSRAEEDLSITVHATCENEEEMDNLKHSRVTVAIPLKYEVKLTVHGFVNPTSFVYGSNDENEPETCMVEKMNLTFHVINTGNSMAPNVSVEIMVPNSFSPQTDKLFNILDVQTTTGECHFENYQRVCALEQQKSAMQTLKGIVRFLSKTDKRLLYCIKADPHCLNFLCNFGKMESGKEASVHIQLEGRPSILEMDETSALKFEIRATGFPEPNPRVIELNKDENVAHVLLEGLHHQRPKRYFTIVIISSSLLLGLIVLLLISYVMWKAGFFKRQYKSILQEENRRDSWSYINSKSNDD

With `CCCC(=O)O[C@]1(C(=O)CCl)[C@@H](C)C[C@H]2[C@@H]3CCC4=CC(=O)C=C[C@]4(C)[C@@]3(F)C(=O)C[C@@]21C`, the percent of DMSO control GFP in [1] is 93.7% (inactive). The GFP response vs DMSO in assay [2] is 134% (inactive); in [4], 85.8% (inactive). In assay [3], the percent response of DMSO control is 111% (inactive). For the same compound, the GFP response, % of DMSO in [5] was 87.3% (inactive). The same compound yielded a double positive events in assay [6] of 65.1%. Further, in [6], the vesicle binding response is 147% (inactive). The inhibition is 1.61% (inactive) in [7], 11.3% (inactive) in assay [11] and 8% (inactive) in [15]. Moreover, the superoxide response (% of plate) in [8] was 98.4% (inactive). Further, the aptamer binding inhibition in [9] is 3% (inactive). For the same compound, the results for the response in [10] and in assay [12] were -4.94% (inactive) and -7.84% (inactive), respectively. Also, the binding (% of control) in assay [13] was 94.1% (inactive). In addition, the efflux inhibition (fraction of control) in [14] was 0.23 (inactive). Besides, the differentiation response in assay [16] is 0% (inactive).

Turning to `COc1ccc(NC(=O)CC2C(=O)N(C)C(=S)N2Cc2ccncc2)cc1` (stereo not drawn), in assay [1], the percent of DMSO control GFP was 88% (inactive). Besides, the GFP response vs DMSO in assay [2] was 123% (inactive); in [4], 75.4% (inactive). Besides, the percent response of DMSO control in assay [3] is 97.9% (inactive). In addition, in [5], the GFP response, % of DMSO is 88.2% (inactive). The same compound yielded a double positive events in assay [6] of 54.8%. Also, the vesicle binding response in [6] was 194% (inactive). Also, the inhibition in assay [7] was 5.49% (inactive); in assay [11], 0.05% (inactive); in assay [15], 8% (inactive). The superoxide response (% of plate) in [8] was 105% (inactive). For the same compound, the aptamer binding inhibition in assay [9] is 0% (inactive). Also, the values for the response in assay [10] and in assay [12] were -1.13% (inactive) and -1.16% (inactive), respectively. Also, in [13], the binding (% of control) was 100% (inactive). Further, the efflux inhibition (fraction of control) in assay [14] was 0.01 (inactive). In addition, the differentiation response in assay [16] was 1.64% (inactive).

With `CC(C)OC(=O)c1ccc(NC(=O)c2cncc(Br)c2)cc1`, in assay [1], the percent of DMSO control GFP was 103% (inactive). Besides, the GFP response vs DMSO is 104% (inactive) in assay [2] and 103% (inactive) in assay [4]. Moreover, the percent response of DMSO control in assay [3] is 98.6% (inactive). Further, in assay [5], the GFP response, % of DMSO was 88.5% (inactive). In [6], the double positive events is 56.1%. In addition, the vesicle binding response in assay [6] was 143% (inactive). Also, the results for the inhibition in assay [7], in assay [11] and in assay [15] were 16.3% (inactive), -2.11% (inactive) and -3% (inactive), respectively. Moreover, in assay [8], the superoxide response (% of plate) is 114% (inactive). In [9], the aptamer binding inhibition is -1% (inactive). Further, the response in assay [10] was 0.79% (inactive); in assay [12], 4.94% (inactive). For the same compound, in [13], the binding (% of control) was 99% (inactive). For the same compound, the efflux inhibition (fraction of control) in assay [14] was 0.04 (inactive). In [16], the differentiation response is -7.5% (inactive).

Regarding `CC(/C=C1\SC(=O)N(CCCC(=O)O)C1=O)=C\c1ccccc1`, the percent of DMSO control GFP in assay [1] was 105% (inactive). Besides, the values for the GFP response vs DMSO in [2] and in assay [4] were 103% (inactive) and 124% (inactive), respectively. In addition, in assay [3], the percent response of DMSO control is 99% (inactive). In addition, the GFP response, % of DMSO in assay [5] is 99.3% (inactive). In addition, the double positive events in assay [6] worked out at 59.5%. Also, in assay [6], the vesicle binding response is 161% (inactive). The figures for the inhibition in assay [7], in assay [11] and in assay [15] were 12.5% (inactive), 37.2% (inactive) and 0% (inactive), respectively. For the same compound, in assay [8], the superoxide response (% of plate) was 112% (inactive). Besides, the aptamer binding inhibition in assay [9] was 2% (inactive). The response was -6.06% (inactive) in assay [10] and -1.36% (inactive) in assay [12]. Besides, in assay [13], the binding (% of control) is 101% (inactive). The efflux inhibition (fraction of control) in assay [14] was 0 (inactive). Moreover, the differentiation response in assay [16] is 12.8% (inactive).
